Source: PubChem BioAssay AID1259240 (Keith Lab, Institute of Cancer Science, University of …, 2017)
Values without a mark were called inactive. Active and inactive are the calls of the source. Rule as the data show it: active = fold change mostly below about -2 (no sharp cut-off); inactive = mostly above about -1.8.

Assay: TERT promoter activity modulators, primary screen, cell-based, luciferase reporter, human (AID 1259240)
Settings: A2780 TERT promoter luciferase reporter, 16 h; at 20 µM, fold versus average of vehicle-only wells

CCOC(=O)C1CCCN(c2c(N3CCC(N4CCCCC4)CC3)c(=O)c2=O)C1 (stereo not given)
fold change: -1.11

Cc1nn2c3cc(N4CCOCC4)ccc3nc2c2ccccc12
fold change: -2.16 (active)

COc1ccc(CCn2c(=O)c3cccnc3n(CC#N)c2=O)cc1OC
fold change: 1.04

CCOC(=O)c1ccc(N2C(=O)c3n[nH]c(-c4ccco4)c3C2c2ccc(C)cc2)cc1 (stereo not given)
fold change: -2.14 (active)

Cc1nc2c(-c3ccc(F)cc3)c(C)nn2c(C)c1CCC(=O)NCc1ccc2c(c1)OCO2
fold change: 1.02

COc1cccc(C2C(C#N)=C(N)Oc3n[nH]c(-c4ccc(Br)cc4)c32)c1OC (stereo not given)
fold change: -1.08

COc1cc2[nH]c(C)cc(=O)c2cc1OC
fold change: 1.12

Cn1c(=O)oc2cc(S(=O)(=O)N3CCCC(C(=O)NCCN4CCCC4)C3)ccc21 (stereo not given)
fold change: 1.73

Cc1cc(C)cc(CC(CC(=O)Nc2nccs2)C(=O)Nc2nccs2)c1 (stereo not given)
fold change: 1.18

CC1CCN(c2nnc(NC(=O)Nc3ccc(F)cc3)s2)CC1
fold change: -1.1

C=CCNC(=O)CSc1nc(-c2cccs2)cc(C(F)(F)F)n1
fold change: -1.55

CC1CCCC(NS(=O)(=O)c2cccc3cccnc23)C1C (stereo not given)
fold change: -3.72 (active)

CCCN(CCC)S(=O)(=O)c1ccc2c(c1)oc(=O)n2CC(=O)OCC
fold change: -1.16

Cn1c(=O)c2c(SCC(=O)Nc3ccc4c(c3)OCO4)nc(-c3ccco3)nc2n(C)c1=O
fold change: 1.03

CCOC(=O)/C(=N\OC)c1cn2cc(Br)ccc2n1
fold change: 1.2
